High-throughput results: PubChem BioAssay, Broad Institute
A selection: hits, their analogues and other compounds. The true share with any hit is near 1.8%.
PDI turbidity = inhibitors of human protein disulfide isomerase. P07237. PDI insulin aggregation turbidity, A650, 90 min. inhibition, % at 10 µM. hit rate 0.052% among 350,000;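 active = mean inhibition across replicates of 30% or more, whatever share of single replicates reach that level; inconclusive = mean inhibition below 30% while every single replicate reaches 30%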
AF4-AF9 inh = inhibitors of human MLL-AF4/AF9 interaction; inhibition, % at 10 µM; hit rate 0.47% among 350,000; AlphaScreen, biotin-AF4 peptide binding to FLAG-AF9; AID 651704; P42568;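 active = every replicate reaching a set inhibition limit, whatever the replicate mean, cut at about 25% in these data; inconclusive = mean inhibition reaches that limit but some replicates miss it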;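 also: 0% = plate neutral control median and 100% = total signal loss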
ERp5 inh = inhibitors of human ERp5 | Q15084 | ERp5 insulin aggregation, absorbance 650 nm, 90 min | inhibition, % at 9.99 µM | hit rate 0.05% among 350,000;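 active = mean replicate inhibition above about 25%, with every replicate also reaching it, limit read from the data, passing the limit was not always enough; inconclusive = only one of those two criteria met; inactive = neither criterion met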
ERAP1 inh = ERAP1 (human) enzyme inhibition | Q9NZ08 | recombinant ERAP1, Leu-AMC fluorescence, 60 min | inhibition, % at 10.7 µM | hit rate 0.15% among 340,000 | AID 652197;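 active = mean replicate inhibition of at least 30%, or all replicates individually reaching that 30% level; inactive = mean below 30% and not every replicate reaching it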;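 also: 0% = neutral control wells and 100% = L-leucinethiol positive control wells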
Target sequence (Q9NZ08 whole entry, looked up): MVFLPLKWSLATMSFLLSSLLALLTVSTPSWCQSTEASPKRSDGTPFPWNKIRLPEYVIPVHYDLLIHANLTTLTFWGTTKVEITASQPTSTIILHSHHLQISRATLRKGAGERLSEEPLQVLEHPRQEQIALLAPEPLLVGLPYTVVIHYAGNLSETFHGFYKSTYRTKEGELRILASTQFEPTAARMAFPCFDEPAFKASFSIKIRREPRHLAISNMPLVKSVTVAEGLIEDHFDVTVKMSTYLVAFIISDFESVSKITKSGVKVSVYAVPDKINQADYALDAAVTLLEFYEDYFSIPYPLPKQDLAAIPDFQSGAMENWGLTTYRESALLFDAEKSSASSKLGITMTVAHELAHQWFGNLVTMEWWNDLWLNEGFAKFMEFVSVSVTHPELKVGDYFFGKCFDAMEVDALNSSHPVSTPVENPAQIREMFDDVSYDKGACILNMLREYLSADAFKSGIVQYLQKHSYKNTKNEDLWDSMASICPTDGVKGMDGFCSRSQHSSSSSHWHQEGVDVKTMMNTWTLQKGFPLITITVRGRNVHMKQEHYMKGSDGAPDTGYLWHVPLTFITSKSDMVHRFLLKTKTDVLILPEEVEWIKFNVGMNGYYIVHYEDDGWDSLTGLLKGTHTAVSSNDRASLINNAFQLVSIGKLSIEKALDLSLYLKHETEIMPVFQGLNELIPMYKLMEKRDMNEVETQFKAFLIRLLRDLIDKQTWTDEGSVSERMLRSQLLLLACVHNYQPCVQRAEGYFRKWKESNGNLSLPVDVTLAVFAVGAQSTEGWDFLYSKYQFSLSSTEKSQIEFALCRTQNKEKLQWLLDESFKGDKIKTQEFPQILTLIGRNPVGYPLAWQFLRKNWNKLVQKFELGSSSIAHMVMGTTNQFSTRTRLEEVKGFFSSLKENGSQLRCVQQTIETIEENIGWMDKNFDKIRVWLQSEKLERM
DENV2 CPE = DENV2-induced cell death inhibition; DENV2-infected cells, cytopathic effect rescue, plate reader; CPE inhibition, % at 9.99 µM; hit rate 1.7% among 350,000; AID 651640; in the data active = CPE inhibition above about 20%, passing the limit was not always enough; inconclusive = no clear call, values can overlap the other calls; tested in BHK-21 cells;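 also: 0% = median of neutral control wells and 100% = median of positive control wells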
Active calls of the source: *.

For C[C@@H]1CN([C@@H](C)CO)C(=O)c2cc(NS(=O)(=O)c3ccc(Cl)cc3)ccc2O[C@H]1CN(C)CC1CC1 the results were AF4-AF9 inh 6.2, ERp5 inh -4.6, ERAP1 inh -3.9 and DENV2 CPE 28.7*.
For CC[n+]1c(C)cc(C)n1-c1ccccc1 the results were PDI turbidity 7.3, AF4-AF9 inh -0.4, ERp5 inh -1.9, ERAP1 inh 102.2* and DENV2 CPE -5.7.
For Cc1noc(C)c1NC(=O)Nc1cccc2c1O[C@H](CN(C)S(C)(=O)=O)[C@H](C)CN([C@@H](C)CO)C2=O the results were AF4-AF9 inh -0.7, ERp5 inh 11.6, ERAP1 inh -0.5 and DENV2 CPE -0.3.
For CC=Cc1ccc2n(c1=O)C[C@@H]1[C@@H](CO)[C@H](C(=O)NCc3ccccc3)N(S(C)(=O)=O)[C@H]21 (mixture of isomers) the results were AF4-AF9 inh -0.8, ERp5 inh 0.2, ERAP1 inh 0.9 and DENV2 CPE -3.4.
`CO[C@@H]1CN(C)C(=O)c2cc(NC(=O)Nc3cccc(F)c3)ccc2OC[C@@H](C)N(C(C)=O)C[C@@H]1C` gave AF4-AF9 inh 5.0, ERp5 inh -15.0, ERAP1 inh -1.7 and DENV2 CPE 1.1.
Cc1ccc(S(=O)(=O)N[C@H]2CC[C@H](CCNC(=O)C3CCOCC3)O[C@@H]2CO)cc1 was read as AF4-AF9 inh -7.9, ERp5 inh -5.4, ERAP1 inh 4.2 and DENV2 CPE 25.2*.
`NCC[C@H]1CC[C@H](NC(=O)Nc2ccc(F)cc2)[C@H](CO)O1` gave AF4-AF9 inh 4.6, ERp5 inh 5.7, ERAP1 inh 0.9 and DENV2 CPE 2.5.
Screening COc1ccc(NC(=O)N[C@@H]2CC[C@@H](CCNS(=O)(=O)c3cccc(Cl)c3)O[C@@H]2CO)cc1 returned AF4-AF9 inh -9.0, ERp5 inh -0.6, ERAP1 inh -5.4 and DENV2 CPE 114.1*.
`CNC[C@H]1Oc2ccc(NC(=O)C3CCCCC3)cc2CC(=O)N([C@H](C)CO)C[C@H]1C` gave AF4-AF9 inh -8.9, ERp5 inh 13.2, ERAP1 inh -0.2 and DENV2 CPE -2.3.
`C[C@@H]1CN([C@@H](C)CO)C(=O)c2cccc(NS(=O)(=O)c3ccccc3)c2O[C@@H]1CN(C)CC1CC1` gave AF4-AF9 inh -1.1, ERp5 inh 2.4, ERAP1 inh 0.9 and DENV2 CPE -5.8.
Screening CC(C)NC(=O)N(C)C[C@@H]1OCCCC[C@H](C)Oc2ccc(NC(=O)Nc3ccc(F)cc3)cc2C(=O)N([C@@H](C)CO)C[C@H]1C returned AF4-AF9 inh -1.7, ERp5 inh -1.9, ERAP1 inh -2.2 and DENV2 CPE 39.1*.
Screening O=S(=O)(c1ccc(F)cc1)N1CC[C@H]2[C@H](CO)Nc3ccc(-c4ccccc4F)cc3[C@H]21 returned AF4-AF9 inh 1.5, ERp5 inh 17.6, ERAP1 inh 3.5 and DENV2 CPE 42.8*.
`COc1ccc2c3c([nH]c2c1)[C@H](CO)N(C(=O)c1cccnc1)CC31CN(Cc2cccnc2)C1` gave AF4-AF9 inh 1.2, ERp5 inh -6.0, ERAP1 inh 0.6 and DENV2 CPE -8.5.
Screening C[C@H](CO)N1C[C@H](C)[C@H](CN(C)Cc2ccccc2)Oc2c(NS(=O)(=O)c3ccc(F)cc3)cccc2C1=O returned AF4-AF9 inh -0.8, ERp5 inh 5.7, ERAP1 inh 0.0 and DENV2 CPE 104.5*.
Cc1cc2c(cc1S(=O)(=O)N1CCN(c3cccc(C(F)(F)F)c3)CC1)OCC(=O)N2 was read as PDI turbidity 12.8, AF4-AF9 inh 1.1, ERp5 inh -3.7, ERAP1 inh -1.5 and DENV2 CPE 31.6*.
For O=C(c1cccc(S(=O)(=O)NCc2ccccc2)c1)N1CCN(c2ccccc2)CC1 the results were PDI turbidity -5.2, AF4-AF9 inh 4.0, ERp5 inh 2.6, ERAP1 inh 2.3 and DENV2 CPE -8.9.
Screening CC(C)NC(=O)Nc1ccc2c(c1)C(=O)N([C@@H](C)CO)C[C@H](C)[C@@H](CN(C)CC1CCCCC1)O2 returned AF4-AF9 inh -0.2, ERp5 inh -6.3, ERAP1 inh -1.1 and DENV2 CPE 17.7.
C[C@@H]1CN([C@@H](C)CO)C(=O)c2cc(NS(=O)(=O)c3ccc(Cl)cc3)ccc2O[C@@H](C)CCCCO[C@H]1CN(C)CC1CC1 was read as AF4-AF9 inh 9.3, ERp5 inh 0.8, ERAP1 inh 1.4 and DENV2 CPE 84.1*.
O=S(=O)(c1cccc(F)c1)N1CC[C@@H]2[C@H](CO)Nc3ccc(-c4cccc(F)c4)cc3[C@@H]21 was read as DENV2 CPE -19.3.
`COCC(=O)Nc1ccc2c(c1)OC[C@H](C)N(Cc1cccc(F)c1)C[C@H](C)[C@@H](OC)CN(C)C2=O` gave AF4-AF9 inh -0.6, ERAP1 inh 3.6 and DENV2 CPE 24.7*.
Screening Cn1cccc1/C=C1\SC(=Nc2cccc(O)c2)NC1=O returned PDI turbidity -1.5, AF4-AF9 inh 25.1*, ERp5 inh -3.5, ERAP1 inh 6.3 and DENV2 CPE 9.9.
Screening CCOc1ccc(NS(=O)(=O)c2ccc(C(=O)N3CCCCC3)cc2)cc1 returned PDI turbidity 4.5, AF4-AF9 inh -10.2, ERp5 inh -5.6, ERAP1 inh 0.1 and DENV2 CPE -7.0.
For Cc1ccc(S(=O)(=O)N(C)C[C@H]2Oc3ncc(C#CC4(O)CCCC4)cc3C(=O)N([C@@H](C)CO)C[C@H]2C)cc1 the results were AF4-AF9 inh 0.4, ERp5 inh 2.6, ERAP1 inh 2.3 and DENV2 CPE 5.1.
Screening O=C(NC[C@@H]1CC[C@@H]2[C@@H](CN2Cc2ccc(Oc3ccccc3)cc2)O1)C1CCOCC1 returned AF4-AF9 inh -3.8, ERp5 inh -1.6, ERAP1 inh 0.8 and DENV2 CPE -5.0.
CC(C)c1ccc(NC(=O)C(c2ccccc2)N2CCN(C(=O)c3ccco3)CC2)cc1 (configuration not stated) was read as PDI turbidity 14.5.
For CC=Cc1ccc2n(c1=O)C[C@H]1[C@H](CO)[C@@H](C(=O)NC3Cc4ccccc4C3)N(CC)[C@@H]21 (mixture of isomers) the results were AF4-AF9 inh 1.6, ERp5 inh -1.2, ERAP1 inh 3.7 and DENV2 CPE -2.4.
`C[C@H](CO)N1C[C@H](C)[C@@H](CN(C)C(=O)CCCN(C)C)OCCCC[C@H](C)Oc2ccc(NC(=O)CCC(F)(F)F)cc2C1=O` gave AF4-AF9 inh -0.6, ERp5 inh -13.1, ERAP1 inh 1.8 and DENV2 CPE -0.1.
Screening CC1=NN(c2ccccc2)C(=O)C1C=Nc1ccc(N(C)C)cc1 (configuration not stated) returned PDI turbidity 3.1, AF4-AF9 inh 30.8*, ERp5 inh 3.7 and DENV2 CPE -1.4.
CC(C)NC(=O)Nc1ccc2c(c1)CC(=O)N([C@H](C)CO)C[C@H](C)[C@@H](CN(C)Cc1ccccc1)O2 was read as AF4-AF9 inh 0.4, ERp5 inh 2.8, ERAP1 inh 0.5 and DENV2 CPE -5.8.
